Where “and” joins values, the source holds several entries; their conditions need not be identical. Equal values may be shown once. Screen size: about 5,500 compounds; about 2,000 (36%) were called active. Not shown: some 18% with an inconclusive outcome. Rule as the data show it: active = normalized growth mostly below about 0.91 (no sharp cut-off); inconclusive = no clear call, values can overlap the other calls; inactive = mostly above about 0.92. Some of the results follow.
Assay: chemical genetic growth profiling, strain panel (AID 1159580);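 also: tested at 20 µM; growth read once vehicle control cultures reached saturation at 30 °C; 1 = growth at the plate median or of vehicle wells; lower values mean less growth of the strain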
Conditions: growth OD

Measured: normalized growth

COc1ccc(Cc2nccc3cc(OC)c(OC)cc23)cc1OC
inactive: S. cerevisiae deletion strains, locus YJR066W, strain TOR1, hits give low values 0.975 | S. cerevisiae deletion strains, locus YJR075W, strain HOC1, hits give low values 0.995 | S. cerevisiae deletion strains, locus YKL009W, strain mrt4, hits give low values 0.984 | S. cerevisiae deletion strains, locus YKL068W, hits give low values 0.999 | S. cerevisiae deletion strains, locus YKL085W, strain MDH1 (second series), hits give low values 0.991 | S. cerevisiae deletion strains, locus YKL085W, strain MDH1, hits give low values 0.991 | S. cerevisiae deletion strains, locus YKL160W, strain elf1, hits give low values 1.02 | S. cerevisiae deletion strains, locus YKL190W, strain CNB1, hits give low values 1.01 | S. cerevisiae deletion strains, locus YKR001C, strain vps1, hits give low values 0.961 | S. cerevisiae deletion strains, locus YKR026C, strain gcn3, hits give low values 1 | S. cerevisiae deletion strains, locus YKR091W, strain srl3, hits give low values 0.998 | S. cerevisiae deletion strains, locus YLL001W, strain dnm1, hits give low values 1.01 | S. cerevisiae deletion strains, locus YLL026W, hits give low values 1 | S. cerevisiae deletion strains, locus YLL041C, strain sdh2, hits give low values 1 | S. cerevisiae deletion strains, locus YLR027C, strain aat2, hits give low values 0.994 | S. cerevisiae deletion strains, locus YLR039C, strain RIC1, hits give low values 1 | S. cerevisiae deletion strains, locus YLR058C, strain SHM2, hits give low values 1.02 | S. cerevisiae deletion strains, locus YLR102C, strain apc9, hits give low values 0.988 | S. cerevisiae deletion strains, locus YLR113W, strain HOG1, hits give low values 0.975 | S. cerevisiae deletion strains, locus YLR221C, strain rsa3, hits give low values 1.01 | S. cerevisiae deletion strains, locus YLR258W, strain gsy2, hits give low values 1 | S. cerevisiae deletion strains, locus YLR262C, strain YPT6 (second series), hits give low values 1.01 | S. cerevisiae deletion strains, locus YLR262C, strain YPT6, hits give low values 1.01 | S. cerevisiae deletion strains, locus YLR268W, strain sec22, hits give low values 0.967 | S. cerevisiae deletion strains, locus YLR320W, strain mms22, hits give low values 1.01 | S. cerevisiae deletion strains, locus YLR330W, strain CHS5, hits give low values 1.01 | S. cerevisiae deletion strains, locus YLR342W, strain FKS1 (second series), hits give low values 0.996 | S. cerevisiae deletion strains, locus YLR342W, strain FKS1, hits give low values 1.01 | S. cerevisiae deletion strains, locus YLR357W, strain rsc2, hits give low values 0.972 | S. cerevisiae deletion strains, locus YLR370C, strain arc18, hits give low values 0.992 | S. cerevisiae deletion strains, locus YLR371W, strain rom2, hits give low values 0.999 | S. cerevisiae deletion strains, locus YLR384C, strain iki3, hits give low values 1 | S. cerevisiae deletion strains, locus YLR418C, strain cdc73, hits give low values 0.933 | S. cerevisiae deletion strains, locus YML016C, strain PPZ1, hits give low values 1.01 | S. cerevisiae deletion strains, locus YML032C, strain rad52, hits give low values 0.977 | S. cerevisiae deletion strains, locus YML120C, strain ndi1, hits give low values 1 | S. cerevisiae deletion strains, locus YML124C, strain tub3, hits give low values 0.988 | S. cerevisiae deletion strains, locus YMR058W, strain fet3, hits give low values 1.01 | S. cerevisiae deletion strains, locus YMR078C, strain ctf18, hits give low values 0.991 | S. cerevisiae deletion strains, locus YMR125W, strain sto1, hits give low values 0.994 | S. cerevisiae deletion strains, locus YMR129W, hits give low values 0.998 | S. cerevisiae deletion strains, locus YMR205C, strain PFK2, hits give low values 1.02 | S. cerevisiae deletion strains, locus YMR223W, strain ubp8, hits give low values 0.987 | S. cerevisiae deletion strains, locus YMR231W, strain pep5, hits give low values 1.01 | S. cerevisiae deletion strains, locus YMR307W, strain GAS1, hits give low values 0.988 and 0.997 | S. cerevisiae deletion strains, locus YNL067W, strain RPL9B, hits give low values 1.01 | S. cerevisiae deletion strains, locus YNL071W, strain lat1, hits give low values 1 | S. cerevisiae deletion strains, locus YNL128W, strain TEP1, hits give low values 1.01 and 0.977 | S. cerevisiae deletion strains, locus YNL153C, strain GIM3, hits give low values 1.01 | S. cerevisiae deletion strains, locus YNL175C, strain NOP13, hits give low values 0.988 | S. cerevisiae deletion strains, locus YNL183C, strain NPR1, hits give low values 0.946 | S. cerevisiae deletion strains, locus YNL197C, strain WHI3, hits give low values 0.996 | S. cerevisiae deletion strains, locus YNL209W, strain ssb2, hits give low values 1 | S. cerevisiae deletion strains, locus YNL224C, strain SQS1, hits give low values 0.993 | S. cerevisiae deletion strains, locus YNL233W, strain BNI4, hits give low values 1.02 | S. cerevisiae deletion strains, locus YNL248C, strain rpa49, hits give low values 0.992 | S. cerevisiae deletion strains, locus YNL250W, strain rad50, hits give low values 0.985 | S. cerevisiae deletion strains, locus YNL271C, strain bni1, hits give low values 0.982 | S. cerevisiae deletion strains, locus YNL298W, strain CLA4, hits give low values 0.999 | S. cerevisiae deletion strains, locus YNL307C, strain MCK1, hits give low values 0.98 | S. cerevisiae deletion strains, locus YNL322C, strain KRE1 (second series), hits give low values 1.01 | S. cerevisiae deletion strains, locus YNR049C, strain mso1, hits give low values 0.999 | S. cerevisiae deletion strains, locus YNR052C, strain pop2, hits give low values 0.986 | S. cerevisiae deletion strains, locus YOL006C, strain TOP1, hits give low values 1.02 | S. cerevisiae deletion strains, locus YOL012C, strain htz1 1.11 | S. cerevisiae deletion strains, locus YOL147C, strain pex11, hits give low values 0.988 | S. cerevisiae deletion strains, locus YOR001W, strain rrp6, hits give low values 0.965 | S. cerevisiae deletion strains, locus YOR061W, strain CKA2, hits give low values 1.01 | S. cerevisiae deletion strains, locus YOR069W, strain VPS5, hits give low values 1.01 | S. cerevisiae deletion strains, locus YOR070C, strain gyp1, hits give low values 0.999 | S. cerevisiae deletion strains, locus YOR080W, strain dia2, hits give low values 0.997 | S. cerevisiae deletion strains, locus YOR083W, strain WHI5 (second series), hits give low values 1 | S. cerevisiae deletion strains, locus YOR083W, strain WHI5, hits give low values 1.03 | S. cerevisiae deletion strains, locus YOR106W, strain vam3, hits give low values 1.02 | S. cerevisiae deletion strains, locus YOR136W, strain idh2, hits give low values 0.998 | S. cerevisiae deletion strains, locus YOR144C, strain elg1, hits give low values 1 | S. cerevisiae deletion strains, locus YOR184W, strain ser1, hits give low values 0.984 | S. cerevisiae deletion strains, locus YOR231W, strain MKK1, hits give low values 0.984 | S. cerevisiae deletion strains, locus YOR265W, strain rbl2, hits give low values 1 | S. cerevisiae deletion strains, locus YOR270C, strain vph1, hits give low values 0.998 | S. cerevisiae deletion strains, locus YOR290C, strain snf2, hits give low values 0.993 | S. cerevisiae deletion strains, locus YOR316C, strain cot1, hits give low values 1 | S. cerevisiae deletion strains, locus YPL051W, strain arl3, hits give low values 0.998 | S. cerevisiae deletion strains, locus YPL055C, strain LGE1, hits give low values 0.983 | S. cerevisiae deletion strains, locus YPL078C, strain atp4, hits give low values 0.998 | S. cerevisiae deletion strains, locus YPL106C, strain sse1, hits give low values 1 | S. cerevisiae deletion strains, locus YPL240C, strain hsp82, hits give low values 1.01 | S. cerevisiae deletion strains, locus YPL241C, strain CIN2, hits give low values 1.01 | S. cerevisiae deletion strains, locus YPL256C, strain CLN2, hits give low values 1.02 | S. cerevisiae deletion strains, locus YPR119W, strain clb2, hits give low values 0.99 | S. cerevisiae deletion strains, locus YPR141C, strain kar3, hits give low values 0.988 | S. cerevisiae deletion strains, locus YPR163C, strain tif3, hits give low values 0.974 | S. cerevisiae deletion strains, locus YPR167C, strain met16, hits give low values 0.991 | S. cerevisiae deletion strains, strain wtn01, hits give low values 0.985 | S. cerevisiae strains, strain wild type, hits give low values 1.01
